MsrA inh: bovine MsrA enzyme inhibitors, primary screen, biochemical, absorbance, HTS | AID 651718, 2012 | inhibition, % at 15.5 µM | actives 0.75% (n = 360,000) | Methionine sulfoxide reductase A (Bos taurus) | purified bovine MsrA, absorbance read-out;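 further: 0% = vehicle wells with enzyme and 100% = reference inhibitor wells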
NPR1 activator: GC-A stimulated cGMP production enhancers – HEK293 GC-A cells, cGMP TR-FRET, EC30 ANP, primary screen; Atrial natriuretic peptide receptor 1 (Homo sapiens), P16066; 0% at EC30 ANP, 100% saturating ANP; activation, % at 10 µM; actives 0.14% (n = 370,000); in the data active means activation above about 40%
Target sequence (P16066 whole entry, looked up): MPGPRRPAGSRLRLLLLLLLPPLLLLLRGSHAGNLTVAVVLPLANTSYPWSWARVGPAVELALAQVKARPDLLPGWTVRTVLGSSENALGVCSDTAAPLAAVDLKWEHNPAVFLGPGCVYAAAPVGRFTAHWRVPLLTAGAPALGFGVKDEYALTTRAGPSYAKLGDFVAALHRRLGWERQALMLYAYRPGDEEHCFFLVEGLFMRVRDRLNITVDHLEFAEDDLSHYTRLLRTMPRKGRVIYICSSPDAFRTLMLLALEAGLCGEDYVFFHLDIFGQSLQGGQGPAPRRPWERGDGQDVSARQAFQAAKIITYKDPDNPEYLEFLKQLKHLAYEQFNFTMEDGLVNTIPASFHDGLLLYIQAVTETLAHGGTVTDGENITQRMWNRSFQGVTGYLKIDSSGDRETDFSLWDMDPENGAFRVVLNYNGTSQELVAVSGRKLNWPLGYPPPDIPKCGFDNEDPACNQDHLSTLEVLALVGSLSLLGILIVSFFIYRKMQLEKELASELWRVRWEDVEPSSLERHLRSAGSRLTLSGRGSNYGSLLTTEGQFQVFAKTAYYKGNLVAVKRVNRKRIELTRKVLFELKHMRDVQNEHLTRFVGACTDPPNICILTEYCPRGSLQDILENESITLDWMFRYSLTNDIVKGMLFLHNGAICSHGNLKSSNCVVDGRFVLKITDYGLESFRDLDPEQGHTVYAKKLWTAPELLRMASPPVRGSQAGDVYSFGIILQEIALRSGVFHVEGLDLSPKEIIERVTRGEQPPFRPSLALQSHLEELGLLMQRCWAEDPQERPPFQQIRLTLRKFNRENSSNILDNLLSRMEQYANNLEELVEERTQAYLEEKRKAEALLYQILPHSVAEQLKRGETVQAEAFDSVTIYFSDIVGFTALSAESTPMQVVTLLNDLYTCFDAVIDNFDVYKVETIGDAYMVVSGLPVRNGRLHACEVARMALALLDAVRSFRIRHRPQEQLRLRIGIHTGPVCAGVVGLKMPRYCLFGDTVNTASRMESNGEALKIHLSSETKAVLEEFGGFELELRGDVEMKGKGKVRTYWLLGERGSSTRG
bovine MsrA act: bovine MsrA enzyme activators, primary screen, biochemical, absorbance, HTS; activation, % at 10.6 µM; Methionine sulfoxide reductase A (Bos taurus); actives 0.3% (n = 360,000); purified bovine MsrA, absorbance read-out; AID 602163, 2012; in the data active means activation above about 7.5%;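 further: 0% = vehicle and 100% = reference activator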
m5-HT2A agonist: mouse Htr2a agonists via beta-arrestin recruitment, primary screen, cell-based, luminescence; actives 0.66% (n = 360,000); 5-hydroxytryptamine receptor 2A (Mus musculus), P35363; activation, % at 7.6 µM; AID 624169, 2012; CHO-K1 mHTR2A beta-arrestin complementation; percent of 30 µM serotonin response;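 active means activation above a run cutoff, the mean activation of all tested compounds plus 3 SD, cut at about 14% in these data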;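 further: 0% = plate median of compound wells and 100% = 30 µM serotonin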
GC-B act: human GC-B receptor activators, primary screen, HEK293 GC-B cells, cGMP TR-FRET, EC30 CNP; 0% at EC30 CNP, 100% saturating CNP; activation, % at 10 µM; actives 0.11% (n = 370,000); Atrial natriuretic peptide receptor 2 (Homo sapiens), P20594;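 active means activation at 10 µM reaching about 35% in either raw or pattern-adjusted values, limit read from the data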
MsrA conf: bovine MsrA inhibitors, retest, confirmation, biochemical, absorbance, HTS; shares compounds with MsrA inh; purified bovine MsrA, absorbance read-out; inhibition, % at 15.5 µM; actives 41% (n = 2,300); AID 651822, 2012;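 further: coupled to thioredoxin reductase with NADPH and selenocystamine and DMSO as substrate; 0% = vehicle only and 100% = full effect of reference inhibitor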
Numbers without * were called inactive; / = no result shown. Shown are actives, neighbours in structure and some others; about 1.8% of the full set was active somewhere. Unless noted, no stated cut-off is given here; in the data, active means inhibition above about 4.5%; inactive means the rest.

SMILES	MsrA inh	NPR1 activator	bovine MsrA act	m5-HT2A agonist	GC-B act	MsrA conf
Cc1ccsc1/C=N/Nc1nc(=O)[nH]nc1C	5.3*	4	-5	-1	6	4
CCOC(=O)C1=C(c2ccccc2)OC(N)=C(C#N)C1c1ccco1 (stereo not given)	6.3*	-2	-4	1	2	3
COC(=O)COc1ccc2cc(-c3ccc(OC)cc3)c(=O)oc2c1	1	35	-1	-2	22	/
Cc1ccc(C2=NS(=O)(=O)N(C)C(C(=O)NCc3ccccn3)=C2)cc1	5.2*	2	2	8	0	2
O=C(O)c1ccc(N/N=C/c2ccnc3ccccc23)cc1	0	-5	2	0	-10	/
CC1(c2ccccc2)CC(=O)N(c2ccc(NC(=O)c3ccccn3)cc2Cl)C1=O (stereo not given)	/	-1	/	/	-6	/
O=C(CCSCc1ccccc1F)N1CCN(c2ccccn2)CC1	0	4	-4	-2	1	/
CCN(c1ccccc1)S(=O)(=O)c1nnc(NC(=O)c2ccco2)s1	5.9*	0	-8	1	4	5.3*
COC(=O)[C@]1(Cc2ccccc2)NC=C(C(=O)c2ccc(F)cc2)[C@@H]1c1ccccc1	2	2	/	/	2	/
O=C(O)c1ccc(N/N=C/c2ccncc2)cc1	5.7*	1	-6	-2	-1	4
CC(=O)NC1(C(F)(F)F)C(=O)Nc2c1c(=O)[nH]c(=O)n2CCc1ccccc1 (stereo not given)	-1	-5	-9	6	3	/
O=C(NCC1CCCCC1)c1ccc(F)c(S(=O)(=O)N2CCOCC2)c1	0	0	-3	3	4	/
COC(=O)C1CN(C2CCCC2)CCS(=O)(=O)N1Cc1ccc(C(F)(F)F)cc1 (stereo not given)	/	-3	/	/	-1	/
O=c1cc2[nH]c3ccccc3c(=O)n2nc1-c1ccccc1	4.9*	8	-6	-3	-9	1
CCOc1cc(C)cc2oc(=O)cc(-c3ccccc3)c12	6.5*	-6	-1	-1	-4	5.1*
CC(Nc1c([N+](=O)[O-])c(=O)oc2ccccc12)c1ccccc1 (stereo not given)	25*	0	-11	-3	-2	21*
Cc1cc(NC(=O)COC(=O)C2CC2)ccc1Br	0	3	-9	-10	-1	/
CCOc1cc(CCNC(=O)c2cc(-c3ccccc3)c(N3CCOCC3)s2)ccc1OC	/	5	/	/	-3	/
O=S(=O)(N1CCCCCC1)N1CCN(S(=O)(=O)N2CCOCC2)CC1	1	0	-2	3	-3	/
C=CC[C@]1(O)C(=O)N(c2ccccc2)c2ccccc21	/	0	/	/	3	/
CCn1cc(/C=C(\NC(=O)c2ccccc2F)C(=O)NCCN2CCOCC2)c2ccccc21	5.3*	-1	-5	-6	-1	3
O=C(N/N=C\C=C\c1ccc2c(c1)OCO2)c1cccnc1	8.0*	-4	-15	0	-1	5.7*
C=CCCOc1ccccc1C(N)=O	-1	-3	-8	3	5	/
CCCc1c(C)nn(C(=O)/C(C#N)=N/Nc2ccccc2[N+](=O)[O-])c1C	10*	-7	-10	-4	4	6.9*
Cc1onc(-c2ccccc2)c1C(=O)N/N=C/c1ccc(O)c([N+](=O)[O-])c1	5.5*	-2	-7	-2	-8	4
SMILES	MsrA inh	NPR1 activator	bovine MsrA act	m5-HT2A agonist	GC-B act	MsrA conf
O=C(O)c1cccc(-c2ccc(/C=N/NC(=O)C3COc4ccccc4O3)o2)c1 (stereo not given)	4.7*	-2	-10	1	-2	3
CN1C2=N[C@@H](c3ccc4c(c3)OCO4)CC(=O)N2/C(=C\c2ccccc2)[C@H]1c1ccccc1	/	-30	/	/	-31	/
COc1ccc(/C=N/N=C(\N)c2nonc2N)cc1	5.3*	2	-1	-3	4	3
COc1cccc(C2SCC(=O)N2c2ccc(C)cc2)c1OC (stereo not given)	0	-11	3	4	-3	/
CCCCn1c(=O)[nH]c(=O)c2c1nc(-c1ccc(OCCC)c(OCC)c1)n2C	1	-3	-2	4	-5	/
CCCCNC(=O)C[C@H]1C[C@@]2(C(=O)OC)C(=C[C@H](COCc3ccccc3)O[C@@H]2C)N(Cc2cccc3ccccc23)C1=O	/	0	/	/	0	/
CC(C)=CCC/C(C)=C/CNCC(=O)N1c2ccccc2[C@]2(c3ccccc3)C[C@@H]3C(=O)N(C/C=C(\C)CCC=C(C)C)CC(=O)N3[C@H]12	/	-3	/	/	4	/
C/C(=N\Nc1ccc(S(N)(=O)=O)cc1[N+](=O)[O-])c1cccnc1	11*	0	-6	7	-8	10*
COc1ccc(/C=C/C(=O)Nc2nc(C)c(C(=O)N(C)C)s2)cc1OC	5.7*	-6	-5	5	2	5
CCn1c(CNC(=O)c2ccccc2Br)nnc1SCC(=O)NC1=NCCS1	6.5*	-5	-2	0	0	1
CCOc1ccc2nc(N3C(=O)CNC3=S)sc2c1	7.3*	2	-5	-11	-1	4.6*
Cc1cc2nc(N3C(=O)CNC3=S)sc2cc1C	7.7*	7	-6	-5	5	4.9*
CCOC(=O)c1nnn(-c2nonc2N)c1CSc1ccccc1	1	2	-5	4	3	/
Cc1ccc(C(=O)N/N=C\c2ccc(Br)o2)o1	6.4*	1	-10	3	-1	6.7*
C#CCN1CC(N(C)CCOC(=O)CSc2ccccc2)CS1(=O)=O (stereo not given)	/	2	/	/	2	/
O=c1oc2ccccc2c(NCc2ccc(Cl)cc2)c1[N+](=O)[O-]	1	-6	-1	-6	-10	/
CN(/N=C/c1ccncc1)c1cnc2ccccc2n1	4.7*	0	-17	9	-3	4
CC(C)CN1C(=O)C[C@]2(C(=O)N(C)c3ccc(NS(=O)(=O)c4ccc(F)cc4)cc32)C1c1ccccc1 (stereo not given in full)	/	2	/	/	3	/
CN1CCc2c(sc3nc(SCC(=O)NCc4ccco4)n(-c4ccccc4)c(=O)c23)C1	6.4*	11	-3	4	2	1
CN(C)c1ccc(/C=N/NC(=O)CNC(=O)/C=C/c2ccco2)cc1	6.7*	-5	-7	-5	-5	7.1*
O=S1(=O)c2ccc(N3CC[C@H](O)C3)cc2O[C@@H]2CCN1C2	/	-1	/	/	2	/
COC(=O)[C@]12C[C@H](CC(=O)N3CCN(C(=O)c4ccco4)CC3)C(=O)N(Cc3cccc4ccccc34)C1=C[C@H](C1CCCC1)O[C@@H]2C	/	-3	/	/	-7	/
